From PubChem
Sampled rows, rich in hits. Any-hit rate of the full collection: about 9%.
LMNA splice mod – changes lamin A minigene splicing in HeLa cells; HeLa LMNA splicing GFP/RFP minigene ratio, 48 h; 200,000 tested, 0.01% active; Potency, µM (titrated, usually from 46.1 µM), most hits filed as inhibitors; AID 1487; active means well fitted inhibition curve with a large enough effect in the signal ratio, with a control signal flat, not every such curve was filed as active; inconclusive means small, poorly fitted or top-dose-only effect, or effect the other way, or a change in a side signal; the % refers to the signal ratio
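S3 HeLa stable clones carrying a lamin A-EGFP splicing minigene plus DsRed2 were seeded at 600 cells/well in Opti-MEM with 2% FBS, pin-dosed and incubated 48 h at 37°C. Acumen cytometry (488 nm) gave the GFP/RFP total-intensity ratio.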
ALDH1A1 inh – ALDH1A1 (human) enzyme inhibition; P00352; Purified ALDH1A1, NADH fluorescence, propionaldehyde substrate; Potency, µM (top dose mostly 75.3 µM), usual class: inhibitors; 220,000 tested, 7.3% active
HPGD block – inhibitors of human 15-hydroxyprostaglandin dehydrogenase (HPGD) | AID 894 | P15428 | 150,000 tested, 4.3% active | purified HPGD, NADH fluorescence kinetic, PGE2 substrate | Potency, µM, usual class: inhibitors
Target sequence (P15428 whole entry, looked up): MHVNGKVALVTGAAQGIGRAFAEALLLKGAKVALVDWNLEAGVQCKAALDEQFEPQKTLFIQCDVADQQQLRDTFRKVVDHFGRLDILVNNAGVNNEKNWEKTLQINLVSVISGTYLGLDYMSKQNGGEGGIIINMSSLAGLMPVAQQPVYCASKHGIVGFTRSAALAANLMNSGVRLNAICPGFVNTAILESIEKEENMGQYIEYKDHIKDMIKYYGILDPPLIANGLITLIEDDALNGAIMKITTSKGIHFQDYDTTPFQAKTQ
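20 nM HPGD preincubated 15 min at room temperature with compound in 50 mM Tris-HCl pH 8, 0.01% Tween 20. Started with 1 mM NAD+ and 30 uM prostaglandin E2; NADH fluorescence (360/450 nm) read 5 times over 30-s intervals, last minus first.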
Luc counter – blocks Kinase-Glo luciferase, a counter-screen artifact | Q27757 | Kinase-Glo luciferase, ATP luminescence, 8 min | Potency, µM (titrated, usually from 38.3 µM), hits mostly inhibitors | 200,000 tested, 0.28% active | AID 1379; active means well fitted curve in the direction sought with a large enough effect; inconclusive means small, poorly fitted or top-dose-only effect, or another doubt; inactive means no such curve, though single readings can be large; an effect the other way counts as inactive or inconclusive; further: nearly all actives have a fitted effect of over 60% in size
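Substrate mix (final 50 mM imidazole pH 7.2, 50 mM KCl, 7 mM MgCl2, 10 uM ATP, 0.01% Tween 20, 0.05% BSA) plus pin-tool compound, then Kinase-Glo detection mix; 8 min ambient, luminescence read.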
IMPase Li inh – IMPase inhibition in cells with lithium potentiation | CHO-M1 cells, IP1 TR-FRET (IP-One), carbachol + lithium | Potency, µM (top dose mostly 59.4 µM), usual class: inhibitors | 210,000 tested, 0.35% active; active means well fitted curve in the direction sought with a large enough effect; inconclusive means small, poorly fitted or top-dose-only effect, or another doubt; inactive means no such curve, though single readings can be large; an effect the other way counts as inactive or inconclusive;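 further: IP1 builds up when IMPase is blocked and the TR-FRET signal falls; nearly all actives have a fitted effect of over 50% in size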
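Lithium-sensitised IP1 accumulation assay; M1-expressing CHO cells treated 30 min at 37C with compound. Competitive antibody detection by time-resolved FRET followed a 10 min room-temperature lysis step.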
Hits are given with their value; i = inactive; ? = inconclusive; nt = no result given; ! = not confirmed by another sample; [ ] = dose if it differs, or a comment. Unless noted, the call rests on the fitted dose curve; in most records, active means well fitted inhibition curve with a large enough effect (not every such curve was filed as active); inconclusive means small, poorly fitted or top-dose-only effect, or another doubt; inactive means no such curve, though single readings can be large or run the other way.

SMILES | LMNA splice mod | ALDH1A1 inh | HPGD block | Luc counter | IMPase Li inh
COC(=O)[C@@]1(C)CCC[C@@]2(C)c3ccc(O)c(C(C)C)c3CCC21 (stereo not given in full) | nt | i | i | i | i
CCOC(=O)c1cc(-c2cc3ccccc3o2)nc2c1c(=O)[nH]c(=O)n2CCOC | i | ? | ? | i | 10µM
CCn1nnc(NC(=O)c2ccc(C(C)(C)C)cc2)n1 | i | i | i | i | i
CCOC(=O)CN(C(=O)CSc1nnc2c(n1)[nH]c1c(C)cc(C)cc12)c1ccccc1 | i | i | i | i | i
CCN(CC)CCNS(=O)(=O)c1ccc(OC)c(Br)c1 | i | i | i | i | i
CCC(C)(C(=O)NC1CCCC1)N(C(=O)CC1NC(=O)NC1=O)c1c(C)n(C)n(-c2ccccc2)c1=O (stereo not given) | nt | i | nt | i | i
S=C(Nc1ccc(Br)cc1Cl)NN1CCOCC1 | i | i | nt | i | i
Cc1cccn2c(=O)c(/C=N/O)c(N3CCCCC3)nc12 | i | ? | 2µM | i | i
COc1ccc(OC)c(C2=Nn3c(nnc3-c3cc(OC)c(OC)c(OC)c3)SC2)c1 | ? | ? | i | i | i
COC(=O)C1=C(C)N(CCc2cc(OC)c(OC)c(OC)c2)C(=O)N[C@H]1c1ccccc1 | i[9.22 µM] | i[13.5 µM] | i | i[7.66 µM] | i
COC(=O)C1=C(C)C(c2ccc(OC)cc2)NC(=S)N1 (stereo not given) | i | 8.9µM | i | i | i
O=C(CNC(=S)N(Cc1ccccc1)Cc1cccnc1)NCc1ccccc1 | nt | 17.8µM | nt | i | i
COc1ccccc1CNC(=O)/C=C/c1ccc(Br)o1 | nt | 12.6µM | nt | i | i
CC1(C)CC(=O)C(C=NCCN2CCN(CC(=O)Nc3ccccc3)CC2)=C(O)C1 | i | ? | i | i | i
Cc1nn(C)c(Cl)c1CN1CCC(CO)(CC2CCCCO2)CC1 (stereo not given) | i | i | nt | i | i
O=C(COC(=O)c1ccc(Cl)s1)c1cc2ccccc2o1 | i | ? | 35µM | i | i
COc1cc(NC(=O)C(CCS(C)(=O)=O)N2Cc3ccccc3C2=O)cc(OC)c1OC (stereo not given) | i | nt | nt | nt | nt
Cc1ccc(/C=C2/SC(=O)NC2=S)o1 | nt | 14µM | nt | i | ?
O=C(CN1C(=O)CCC1=O)Nc1nc(-c2ccc(Oc3ccccc3)cc2)cs1 | i | i | 17.8µM | i | i
Cc1cccc(NC(=S)NN2CCN(C)CC2)c1C | i | i | i | i | i
CCOC(=O)CC1=C(C(=O)OCC)C(c2cccs2)C(C#N)=C(N)O1 (stereo not given) | i | i | i | i | i
NC(=O)CSc1nccn1Cc1ccccc1 | nt | 10µM | nt | i | i
Cc1ccc(C(=O)N2CCCC(c3nc4c(nnn4Cc4ccccc4)c(=O)[nH]3)C2)cc1 (stereo not given) | i | ? | 3.5µM | i | i
CCOc1ccccc1NC(=S)NCc1ccco1 | i | 28µM | i | i | i
O=C(c1cnccn1)N1CCC[C@@]2(CCN(Cc3cc(C(F)(F)F)cc(C(F)(F)F)c3)C2)C1 | nt | i | i | i | i
SMILES | LMNA splice mod | ALDH1A1 inh | HPGD block | Luc counter | IMPase Li inh
CCOC(=O)/C(C#N)=C/c1cc2ccccc2nc1N1CCOCC1 | i | 25µM | i | i | ?
Cc1ccc(C(=O)NC2CC3CCCC(C2)N3C(=S)NCc2ccco2)cc1 (stereo not given) | nt | 22µM | nt | i | i
COCCNc1ncnc2ccc(-c3c(C)noc3C)cc12 | 2.8µM | ? | nt | nt | i
CCCN1C(=O)/C(=C/c2nc3ccccc3c(=O)[nH]2)c2cc(C)ccc21 | nt | i | nt | nt | nt
NCCN | i | i | i | nt | i
O=C(N/C(=C\c1ccc(Br)cc1)C(=O)N1CCCC1)c1ccccc1F | nt | ? | nt | i | i
O=C(NC(=S)NNC(=O)[C@H]1C[C@@H]1c1ccccc1)c1cccc(F)c1 | nt | 22.4µM | nt | nt | nt
CCCCCCCCCCCC1=C(O)C(=O)C=C(O)C1=O | nt | 23.8µM | 14.1µM! | i | i
CCc1noc(C)c1C(=O)N1CCCC(C(=O)c2ccc(OC)c(F)c2)C1 (stereo not given) | ? | 7.08µM | nt | i | i
N=C(N)SCCN | ? | i | i | i | i
O=C(/C=C/c1ccco1)NCCc1ccccc1 | nt | 22.4µM | nt | i | i
Cc1ccc(C2CC(=O)Oc3cc(C)c(Cl)c(C)c32)cc1 (stereo not given) | nt | i | i | i | i
CC(NC(=O)C(=O)N/N=C/c1ccccc1)c1ccccc1 (stereo not given) | i | i | nt | i | i
O=[N+]([O-])c1ccc2c(c1)c(S(=O)(=O)O)cc1nonc12 | nt | i[13.5 µM] | i | i[7.66 µM] | i
CCc1cc2ccc(C)cc2nc1SCC(=O)c1ccc(NC(C)=O)cc1 | i | 25µM | 8.9µM | i | i
COc1ccccc1N1C(=O)CC(Sc2nccc(C)n2)C1=O (stereo not given) | i | i | i | i | i
